This passage reports Potency results from PubChem BioAssay (NCATS).

SMILES strings stand for the structures. Values without a mark were called inactive. Results filed as inconclusive are left out. Active and inactive are the calls of the source. Calls follow the shape of the dose curve; as a rule, active = well fitted curve in the direction sought with a large enough effect; inconclusive = small, poorly fitted or top-dose-only effect, or another doubt; inactive = no such curve, though single readings can be large; an effect the other way counts as inactive or inconclusive.

The target in test [1] is Glutathione peroxidase 1 (Homo sapiens) (UniProt P07203). Kind of test: Primary qHTS Assay for Inhibitors of Recombinant Selenoprotein Glutathione Peroxidase 1 (GPX1) (AID 1845191). Also: nearly all actives have a fitted effect of over 65% in size. In a few lines: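 NADPH consumption tracked by fluorescence at 340/450 nm between t=0 and t=15 min, room temperature. Final mix: 10 nM GPX1, 100 nM glutathione reductase, 1 mM GSH, 0.5 mM NADPH, 0.5 mM cumene hydroperoxide, 0.01% BSA; 30 min compound–enzyme preincubation.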
(Quantitative high-throughput screening tests each substance at several concentrations.)

The target in test [2] is Luciferin 4-monooxygenase (Photinus pyralis) (UniProt P08659). Kind of test: Primary firefly luciferase (FLuc) qHTS assay for identification of artifact compounds. (AID 1845220). Also: nearly all actives have a fitted effect of over 60% in size. A digest of the protocol:
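Compounds sat 15 min at room temperature with 10 uM luciferin and 10 uM ATP (pH 7.6 Tris acetate). Firefly luciferase (10 nM final) was then added, and luminescence was read 5 min later. Data normalized to no-enzyme and DMSO controls were Hill-fitted.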

Test [3] is described as follows: Primary fluorescence-based thiol-reactive (MSTI) qHTS assay for identification of artifact compounds. (AID 1845221). Also: nearly all actives have a fitted effect of over 65% in size. Also: potency is read from the fitted curve at half-maximal effect. In a few lines: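 Thiol-reactive compounds detected by quenching of 4 uM MSTI fluorescence (525/598 nm) after 1 h room-temperature dark incubation in PBS pH 7.4, 2% DMSO. qHTS titration; percent inhibition Hill-fitted against Acetyl-MSTI/MSTI controls.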

For test [4], the system named is Nanoluciferase (engineered Oplophorus gracilirostris luciferase). The test can be described thus: Primary Nanoluciferase (NLuc) qHTS assay for identification of artifact compounds. (AID 1845222). Also: series mostly up to about 54 µM. A digest of the protocol:
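Luminescence from secreted NLuc (filtered, 1:55-diluted S16 cell medium) read 5 min after Nano-Glo substrate; compounds preincubated 15 min, RT. Hill fits of inhibition normalized to DMSO and no-enzyme.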

The nature of test [5]: Primary redox qHTS assay for identification of artifact compounds. (AID 1845223). In a few lines:
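Redox-cycling detection via DTT (250 uM final) oxidation coupled to Amplex Red (25 uM)/HRP (250 mU/mL) in HBSS. 15 min preincubation plus 30 min after DTT, room temperature. Ex/Em 525/598 nm; 4-parameter Hill fit against DMSO and 10 uM DA3003.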

Sequence of Glutathione peroxidase 1 (Homo sapiens) (P07203 whole entry, looked up): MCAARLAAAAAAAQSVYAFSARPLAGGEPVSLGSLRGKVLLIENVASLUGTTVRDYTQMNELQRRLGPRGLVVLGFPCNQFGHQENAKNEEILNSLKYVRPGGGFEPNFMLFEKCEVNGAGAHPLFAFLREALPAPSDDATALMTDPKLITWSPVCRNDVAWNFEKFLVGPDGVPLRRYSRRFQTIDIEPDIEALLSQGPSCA

For the compound `CC(C)c1ccc2c(c1)C(=O)CC1C(C)(C(=O)O)CCCC21C` (stereo unspecified), the Potency entry in test [1], in test [2], in test [3], in test [4] and in test [5] was “inactive” each time.
On to `CC1CCC2(C)CCC3(C)C(=CCC4C5(C)CCC(O)C(C)(C(=O)O)C5CCC43C)C2C1C` (stereo unspecified), for which the Potency result in test [1], in test [2], in test [3], in test [4] and in test [5] was “inactive” each time.
On to `O=C(/C=C/c1ccccc1)O[C@@H]1[C@@H](CO)O[C@@](CO)(O[C@H]2O[C@H](CO)[C@@H](O)[C@H](O)[C@H]2O)[C@H]1O`, for which the Potency result in test [1], in test [2], in test [4] and in test [5] was “inactive” in each case. Moreover, in test [3], the Potency is 2920 nM (active).
As for `N#Cc1ccc(C2CCCc3cncn32)cc1` (stereo unspecified), the Potency result in test [1], in test [2], in test [3], in test [4] and in test [5] was “inactive” in each case.
As for `C/C=C/C=C/C(O)=C1/C(=O)[C@]2(C)C(=O)[C@@](C)(O)[C@H]1[C@H]([C@@]1(C)OC(=O)C(C)=C1O)[C@H]2C(=O)CC/C=C/C`, the Potency entry in test [1], in test [2] and in test [4] was “inactive” throughout.
In the case of `CC1=C2C(=O)C=C(CO[C@@H]3O[C@H](CO)[C@@H](O)[C@H](O)[C@H]3O)[C@@H]2[C@H]2OC(=O)[C@H](C)[C@@H]2CC1`, the Potency result in test [1], in test [2], in test [4] and in test [5] was “inactive” in each case.
Turning to `CC(C)C(NC(=O)c1ccc(O)cc1)C(=O)N1CCCC1C(=O)Nc1c(O)cccc1C(=O)O` (stereo unspecified), the Potency result in test [1], in test [2], in test [4] and in test [5] was “inactive” in each case.
As to `C=C1CC23CC1CCC2C12OC(=O)C(C)(C(O)CC1O)C2C3C(=O)O` (stereo unspecified), the Potency entry in test [1], in test [2], in test [4] and in test [5] was “inactive” throughout.
In the case of `CCOC(=O)C1=C(N)Oc2ccc(Cl)cc2C1C(C#N)C(=O)OCC` (stereo unspecified), the Potency result in test [1], in test [2], in test [3], in test [4] and in test [5] was “inactive” each time.
For `O=C(/C=C/c1ccc(O)c(O)c1)O[C@H]1[C@@H]2C=CO[C@@H](O[C@@H]3O[C@H](CO)[C@@H](O)[C@H](O)[C@H]3O)[C@@H]2[C@@]2(CO)O[C@@H]12`, the Potency result in test [1], in test [2], in test [4] and in test [5] was “inactive” in each case. Moreover, in test [3], the Potency is 2070 nM (active).
With `C[C@@H](c1ccccc1)N(C(N)=NC#N)c1cccc2ncccc12`, the Potency result in test [1], in test [2], in test [4] and in test [5] was “inactive” throughout.
For `C/C=C/C(=O)OC1/C=C/C(O)C(OC(C)=O)CCC(=O)OC1C` (stereo unspecified), the Potency result in test [1], in test [2], in test [3], in test [4] and in test [5] was “inactive” each time.
With `CC(C)NC(=O)c1ccc(C#Cc2ccncc2)cn1`, the Potency result in test [1], in test [2], in test [3], in test [4] and in test [5] was “inactive” throughout.
Consider `C=CCC1=C[C@]2(OC)[C@H](C)[C@@H](c3ccc(OC)c(OC)c3)O[C@]2(OC)CC1=O`, for which the Potency entry in test [1], in test [2], in test [4] and in test [5] was “inactive” each time.
As for `C=C1C2(C)CC3C4(C)C=CC(=O)OC(C)(C)C4CCC3(C)C1(C(=O)OC)C(=O)C(C)(O)C2=O` (stereo unspecified), the Potency entry in test [1], in test [2], in test [3], in test [4] and in test [5] was “inactive” throughout.
Consider `CN[C@H](CNC(=O)N1CCC[C@@H]([C@@H](OCCNC(=O)OC)c2cccc(Cl)c2)C1)C[C@H]1CCCOC1`, for which the Potency result in test [1], in test [2], in test [3], in test [4] and in test [5] was “inactive” throughout.
On to `CC1=CC(=O)CC(C)(C)C1CO[C@@H]1O[C@H](CO)[C@@H](O)[C@H](O)[C@H]1O` (stereo partly specified), for which the Potency result in test [1], in test [2], in test [3], in test [4] and in test [5] was “inactive” in each case.
Take `O=C(NCCN1CCCC1)c1cc(-c2ccc(CN3CCOCC3)cc2)nc2ccc(F)cc12`: the Potency result in test [1], in test [2], in test [3], in test [4] and in test [5] was “inactive” in each case.
As for `C=CCc1cc(OC)c(OC(C)C(O)c2ccc(O)c(OC)c2)c(OC)c1` (stereo unspecified), the Potency entry in test [1], in test [2], in test [4] and in test [5] was “inactive” in each case.
`C[C@@H]1[C@H](O)[C@@H]2OC(=O)C3=C2[C@H](CCC3)[C@@]12C[C@@H](c1ccoc1)OC2=O`: the Potency result in test [1], in test [2], in test [3], in test [4] and in test [5] was “inactive” each time.
In the case of `C=C(CCO)C(=O)OCC1OCC(OC(=O)C(=C)CCO[C@@H]2O[C@H](COC(=O)C(=C)CCO[C@@H]3O[C@H](CO)[C@@H](O)[C@H](O)[C@H]3O)[C@@H](O)[C@H](O)[C@H]2O)C(O)C1O` (stereo partly specified), the Potency result in test [1], in test [2], in test [3], in test [4] and in test [5] was “inactive” each time.
As to `CCC(C)/C=C(C)/C=C/C1=CC2=C(Cl)C(=O)C(C)(OC(C)=O)C(=O)C2=CN1C(CCCN=C(N)N)C(=O)O` (stereo unspecified), the Potency result in test [1], in test [2], in test [4] and in test [5] was “inactive” each time. Besides, the Potency in test [3] was 1030 nM (active).
For `CC(C)=CCC/C(C)=C/CO[C@@H]1O[C@H](CO[C@@H]2OC[C@](O)(CO)[C@H]2O)[C@@H](O)[C@H](O)[C@H]1O`, the Potency result in test [1], in test [2], in test [4] and in test [5] was “inactive” in each case.
Regarding `Cc1ccc(Cl)cc1N(CC(=O)Nc1c(F)cccc1F)S(C)(=O)=O`, the Potency result in test [1], in test [2], in test [3], in test [4] and in test [5] was “inactive” throughout.
